Measured values from the supplement of paper PMC6555819.

How the values were obtained:
Assay in all cases: PBM binding z-score (relative to random genomic background probes); higher = stronger binding; sequences stand for … in GC…GCGATTGACAGCGTAGAATGAAGG
[1] = tested on: PPARg:RXRa DBDmut IVT, anti-RXR (DBD mutation: RXRa K156A/R161A, NR concentration 270 nM, RXRa partner concentration 90 nM)
Procedure, shortened: (§1)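 Binding buffer was PBS pH 7.4 with 2% milk, 0.02% Triton X-100, 1 mM DTT, 0.2 mg/mL BSA and 0.4 mg/ml salmon testes DNA. In it, ligand-free nuclear receptor dimers were incubated 1 h on custom Agilent 4×180K protein-binding microarrays carrying double-stranded probes. Antibodies against each partner (one per run) detected binding, and z-scores were calculated against random background probes after regression normalization of scanned fluorescence.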

[2] = tested on: PPARg:RXRa IVT, anti-PPARg (NR concentration 270 nM, RXRa partner concentration 90 nM)
Procedure, shortened: as §1

[3] = tested on: PPARg DBDmut:RXRa IVT, anti-PPARg (DBD mutation: PPARg1 K132A/R137A, NR concentration 270 nM, RXRa partner concentration 90 nM)
Procedure, shortened: as §1

[4] = tested on: PPARg DBDmut IVT, anti-PPARg (DBD mutation: PPARg1 K132A/R137A, NR concentration 270 nM)
Procedure, shortened: as §1

[5] = tested on: PPARg homodimer (NR concentration 180 nM)
Procedure, shortened: as §1

[6] = tested on: PXR:RXRa (NR concentration 270 nM, RXRa partner concentration 90 nM)
Procedure, shortened: as §1

[7] = tested on: PXR homodimer (NR concentration 270 nM)
Procedure, shortened: as §1

[8] = tested on: RARa:RXR (NR concentration 270 nM, RXRa partner concentration 90 nM)
Procedure, shortened: as §1

[9] = tested on: RARa homodimer (NR concentration 270 nM)
Procedure, shortened: as §1

[10] = tested on: RARb:RXRa (NR concentration 270 nM, RXRa partner concentration 90 nM)
Procedure, shortened: as §1

[11] = tested on: RARb homodimer (NR concentration 270 nM)
Procedure, shortened: as §1

[12] = tested on: RARg:RXRa (NR concentration 270 nM, RXRa partner concentration 90 nM)
Procedure, shortened: as §1

[13] = tested on: RARg homodimer (NR concentration 270 nM)
Procedure, shortened: as §1

[14] = tested on: RXRa DBDmut IVT, anti-RXR (DBD mutation: RXRa K156A/R161A, NR concentration 90 nM)
Procedure, shortened: as §1

[15] = tested on: RXRa homodimer (NR concentration 180 nM)
Procedure, shortened: as §1

[16] = tested on: THRa:RXRa (NR concentration 90 nM, RXRa partner concentration 90 nM)
Procedure, shortened: as §1

[17] = tested on: THRa homodimer (NR concentration 90 nM)
Procedure, shortened: as §1

[18] = tested on: VDR homodimer (NR concentration 270 nM)
Procedure, shortened: as §1

Sequence | PBM binding z-score [1] | PBM binding z-score [2] | PBM binding z-score [3] | PBM binding z-score [4] | PBM binding z-score [5] | PBM binding z-score [6] | PBM binding z-score [7] | PBM binding z-score [8] | PBM binding z-score [9] | PBM binding z-score [10] | PBM binding z-score [11] | PBM binding z-score [12] | PBM binding z-score [13] | PBM binding z-score [14] | PBM binding z-score [15] | PBM binding z-score [16] | PBM binding z-score [17] | PBM binding z-score [18]
TCTGCTAGGTCAGTTGGTAAGCTAACGAGCTGCC | 2.46 | 2.46 | -0.0986 | 0.0442 | -0.393 | -0.186 | -1.11 | 0.233 | -1.42 | 3.29 | 1.95 | 2.35 | 3.32 | 0.399 | 0.543 | 1.16 | -0.266 | -0.694
GCGACTGGGGCATCTGCAGGTTACCATAACTTAA | 3.92 | 2.96 | -0.0823 | -0.117 | 0.207 | 0.314 | -0.507 | 0.637 | -1.22 | 0.859 | 1.06 | 1.21 | 0.411 | -0.0161 | 0.555 | 1.14 | -0.146 | -0.456
ACTATTAGTTGAGACGAGGGCAACCGCTAGGTTG | 0.0597 | 0.177 | 0.243 | 0.359 | 0.0959 | 1.55 | 0.226 | 0.773 | 0.0804 | 1.15 | 1.35 | 0.408 | 0.507 | 0.704 | 0.516 | 2.66 | 0.222 | 0.863
CGAACTAGGTCAGAACAGGTCAGTGAAGGATGAT | 7.05 | 7.16 | 1.14 | 1.73 | 1.66 | 3.32 | 0.18 | 2.3 | 0.424 | 3.57 | 3.88 | 3.47 | 4.34 | 1.03 | 2.22 | 4.08 | 0.526 | 0.955
CCGACTGGGGCTAAGGTTACCATACTCAGTACGA | 0.598 | 2.11 | -0.549 | -0.925 | 0.343 | 0.473 | -0.328 | 1.12 | -0.0476 | 1.12 | 1.12 | 0.783 | 0.678 | 0.382 | 0.902 | 2.39 | 1.68 | 0.443
ATCGAAAGGTCGACGAGGTGCGTATACACCGTTT | 0.356 | 1.41 | 0.639 | -0.109 | 1.06 | 3.37 | -0.325 | 2.45 | -0.212 | 3.79 | 2.58 | 3.76 | 3.9 | 0.716 | 4 | 2.46 | -0.328 | 0.77
CCTAGTTCGTCAAGGTCACACACGCTATAGGTAC | 1.21 | 2.33 | 1 | 1.24 | 4.18 | 5.38 | 10.4 | 4.97 | 2.49 | 4.37 | 4.36 | 4.84 | 4.77 | 4.16 | 4.74 | 4.39 | 4.47 | 6.91
CCTCGGAGGACAACAGGAGGTCAGAACTGCCAGA | 0.236 | 0.269 | -1.45 | -1.02 | 1.52 | 1.92 | 0.393 | 2.08 | 0.134 | 2.68 | 3.33 | 3.23 | 3.05 | 0.497 | 1.81 | 2.59 | 0.726 | 0.781
TCATATAGGTAGTACAGGTGAAAGTCGGCATCTA | 2.26 | 1.52 | 1.27 | 1.09 | 1.08 | 0.715 | 0.204 | 1.16 | 1.16 | 0.562 | 0.475 | 0.549 | 0.317 | 1.32 | 1.02 | 0.404 | 0.361 | 0.606
CCTACTGGGCCATTCAGACGTCATTGATCATATG | 4.26 | 3.42 | 0.223 | 0.732 | -0.0853 | -0.71 | -0.506 | -0.696 | -0.0635 | -0.11 | -0.514 | -0.25 | 0.169 | -0.119 | -0.341 | -0.533 | -0.741 | -0.378
TCTAGTAGGTTACCAATGGGGCATTCAGCTTTCT | 5.22 | 5.27 | 0.435 | 0.135 | 0.405 | 0.365 | -0.176 | 0.372 | 5.32e-05 | 1.26 | 0.934 | 1.47 | 0.705 | 1.13 | 0.88 | 0.163 | -0.277 | 0.254
CGAACTAGGTCATCAAGGACAGTGAATACATTGA | 8.23 | 8.64 | 1.85 | 1.55 | 1.45 | 2 | 1.45 | 2.13 | 0.127 | 3.88 | 3.18 | 3.95 | 4.85 | 1.92 | 2.67 | 3.87 | 2.11 | 1.83
GCTCGGAGGACAAGGTCAGAGCCTTGTCCGTAGA | -0.797 | 1.42 | -1 | -0.556 | 0.956 | 1.46 | -0.573 | 1.8 | -0.489 | 3.49 | 2.82 | 3.32 | 3.39 | 0.219 | 2.81 | 2.78 | 1.01 | 0.502
TCTCGGAGGACACGAAAGGTCAGCGCTCGACATC | 2.02 | 1.8 | -0.121 | 0.158 | 3.31 | 4.36 | 0.337 | 4.86 | 1.84 | 4.42 | 4.96 | 5.25 | 6.15 | 1.39 | 4.52 | 3.89 | 1.76 | 1.13
GCGACTGGGACAAAGCAGGTTACCATAAGGTTGG | 2.44 | 1.83 | -0.413 | -1.3 | 0.0292 | 0.0506 | -0.224 | 0.493 | -0.37 | 0.0729 | 0.587 | 0.308 | 0.367 | -0.523 | 0.419 | 1.59 | 0.162 | -0.161
ATATATAGGTTATCGGGTCATTCAGTTTGCGCAT | 7.55 | 7.39 | 3.48 | 3.64 | 4.29 | 3.91 | 8.17 | 4.26 | 3.1 | 2.96 | 3.49 | 3.74 | 2.97 | 2.18 | 4.13 | 3.51 | 3.2 | 4.39
